# In PMC10668032, “Altered binding affinity of SIX1-Q177R correlates with enhanced WNT5A and WNT pathway effector expression in Wilms tumor”:
# The full ranking holds about 33,000 sequences; the median of “e-score” is about -0.05, and the highest 2% start at about 0.38. This is one part of a sample in which the highest values are shown more often than they occur.
# Target: T1, SIX1-Q177R homeodomain (human, UniProt Q15475 108-198, Q177R)
# T1 sequence: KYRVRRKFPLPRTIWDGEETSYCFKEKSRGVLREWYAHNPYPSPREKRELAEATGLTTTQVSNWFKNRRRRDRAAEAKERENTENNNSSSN
# Experiment: universal protein binding microarray; Universal all-10-mer PBM (8x60K, AMADID 030236), 300 nM GST-tagged protein, Alexa Fluor 488 anti-GST; buffer, salt, pH and temperature not stated (as in Berger); high values mean tight binding
# Details: protein: ivt; tags: N-terminal GST; dsDNA, one strand shown
# Method in brief: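 Duplicate protein binding microarrays (universal 'all 10-mer', 8×60K format) were incubated with GST-tagged homeodomains at 300 nM final concentration. Binding was quantified as 8-mer E-scores with the Universal PBM Analysis Suite.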
row,Sequence,binding signal [E-score]
1,ACTATACA,0.238 ± 0.0193
2,GGAGTCGA,0.227 ± 0.0424
3,GATACTCA,0.16 ± 0.00991
4,CACGACTG,0.19 ± 0.0173
5,CGACACTA,0.41 ± 0.00325
6,CACTCGAC,0.211 ± 0.00795
7,GAGTACAC,0.4362 ± 0.00255
8,CCATGACA,0.222 ± 0.0113
9,ACACCTGC,0.4582 ± 0.00372
10,GAATAACA,0.151 ± 0.00831
11,GTGTTTCA,0.357 ± 0.00873
12,CTATTTAC,0.1742 ± 0.000191
13,CCACACGG,0.197 ± 0.0212
14,ACACGTTC,0.276 ± 0.0481
15,AAGACACT,0.3744 ± 0.00267
16,ACCACAGT,0.22 ± 0.00384
17,GTGTTCGA,0.409 ± 0.0112
18,TACCCTGA,0.185 ± 0.0156
19,ACCCGTAA,0.264 ± 0.0395
20,GACACGAA,0.331 ± 0.0274
21,GTACGACA,0.297 ± 0.0138
22,CATTACTC,0.173 ± 0.0527
23,TATCGTCA,0.211 ± 0.012

row,Sequence,binding signal [E-score]
1,AGGTGTGG,0.371 ± 0.0242
2,GCGGATAC,0.2681 ± 0.00246
3,ACCCTTAA,0.175 ± 0.0783
4,CCCGGTAC,0.22 ± 0.0152
5,CAGCACCG,0.242 ± 0.0129
6,CAAGGATA,0.184 ± 0.029
7,CTCGGGTC,0.155 ± 0.0227
8,ACACGGCT,0.3983 ± 0.00124
9,CGGATCCG,0.183 ± 0.00497
10,ATACGCGA,0.151 ± 0.036
11,CCCGACGC,0.151 ± 0.00346
12,AACCTACA,0.192 ± 0.0148
13,TGTGAACA,0.327 ± 0.0228
14,ACCAATAC,0.1574 ± 0.000269
15,GTGTCCGA,0.413 ± 0.0127
16,ATCCGATC,0.213 ± 0.0309
17,ATACCATC,0.151 ± 0.00506
18,ATACACGG,0.401 ± 0.0111
19,ACCCCACG,0.267 ± 0.00597
20,CACGTGCC,0.225 ± 0.0142
21,CGTGATAC,0.248 ± 0.0091
22,AAACACCG,0.4654 ± 0.00275
23,TACACGCA,0.406 ± 0.0157

row,Sequence,binding signal [E-score]
1,AGGTATCG,0.33 ± 0.00862
2,CGGGTTAC,0.159 ± 0.0432
3,CACGTGTC,0.398 ± 0.00923
4,CGGGGTCC,0.241 ± 0.0168
5,CATCTGAC,0.236 ± 0.0527
6,AACACCCT,0.4609 ± 0.00173
7,AGTGTCAA,0.424 ± 0.0101
8,ACCGTGCC,0.179 ± 0.0325
9,TGTAGAAA,0.225 ± 0.0216
10,GGTGATAC,0.313 ± 0.00834
11,GACACCTA,0.463 ± 0.00697
12,AGTGGTAG,0.157 ± 0.00503
13,AGCACCAG,0.247 ± 0.0221
14,CGGTGTGA,0.434 ± 0.0168
15,TATTTACA,0.311 ± 0.0362
16,ACACCGTG,0.472 ± 0.00577
17,CACCTGGG,0.2794 ± 0.00115
18,AGGGGGTG,0.396 ± 0.00554
19,ATGATCCC,0.251 ± 0.0242
20,CACGACTA,0.22 ± 0.0605
21,AACTACCC,0.151 ± 0.011
22,CATGTGTC,0.19 ± 0.0338
23,CACTCCAA,0.161 ± 0.0414

row,Sequence,binding signal [E-score]
1,CACCGAGA,0.276 ± 0.0313
2,TCTACACA,0.194 ± 0.0545
3,CCCAAAAC,0.193 ± 0.0284
4,GATGATAC,0.242 ± 0.0302
5,GAGGGTGC,0.237 ± 0.0114
6,ACACCCTC,0.4743 ± 0.00338
7,CGCACGAC,0.187 ± 0.0218
8,ACCCCGAA,0.228 ± 0.0524
9,AACTCCGG,0.161 ± 0.0108
10,AGCCCGGG,0.157 ± 0.00865
11,AGGGTAAC,0.176 ± 0.0073
12,ACCTCGTG,0.208 ± 0.00536
13,ACCATCCA,0.215 ± 0.0116
14,CAGGTACA,0.187 ± 0.0255
15,GTGCAACA,0.292 ± 0.0195
16,AACCCGGA,0.201 ± 0.0406
17,ACTGGGTG,0.319 ± 0.0299
18,CGGAACAC,0.411 ± 0.0112
19,TACACAGA,0.152 ± 0.0583
20,GGGTACAC,0.443 ± 0.0111
21,CTAAAACA,0.211 ± 0.0343
22,AATTACAC,0.433 ± 0.0394
23,ACACCGCT,0.4659 ± 0.00251

row,Sequence,binding signal [E-score]
1,ACCCAAGA,0.163 ± 0.00205
2,CACACCAA,0.38 ± 0.0115
3,ACCCCGAG,0.317 ± 0.0221
4,CCGACCAC,0.192 ± 0.0175
5,AAACGTGT,0.303 ± 0.054
6,ACGCACCC,0.265 ± 0.0257
7,CAACGCCA,0.175 ± 0.0166
8,CCCCTCAG,0.251 ± 0.0116
9,ACCAGTGA,0.189 ± 0.0202
10,CGACCCCC,0.256 ± 0.0448
11,ACGTGTTA,0.352 ± 0.0237
12,CCCGGACA,0.233 ± 0.00728
13,ACACCTAC,0.4555 ± 0.00215
14,GCACCGAC,0.225 ± 0.017
15,GGCGAACA,0.198 ± 0.0404
16,TCCCCTAA,0.172 ± 0.0106
17,CCGACCCC,0.24 ± 0.0393
18,ACTTACTC,0.179 ± 0.00345
19,AGGTGTCA,0.4862 ± 0.000651
20,GAACGACA,0.238 ± 0.0152
21,AGACACGG,0.377 ± 0.019
